According to PubChem BioAssay:
A number with no mark means an inactive call. Calls of active or inactive are those of the source.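 Rule for the calls, unless noted: active = luciferase signal above three times the same-plate solvent-only control wells; inactive = the rest.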

Tests used:
[1] = biological target: 6-phosphogluconate dehydrogenase, decarboxylating (Homo sapiens) (UniProt P52209); assay: 6PGD enzyme inhibitors, primary screen, biochemical, human, recombinant enzyme, NADPH absorbance (AID 1159550;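 active = at least 20% inhibition of 6-phosphogluconate dehydrogenase activity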); conditions: recombinant 6PGD, NADPH absorbance 341 nm; at 10 µM; active compounds read high
Sequence of 6-phosphogluconate dehydrogenase, decarboxylating (Homo sapiens) (P52209 whole entry, looked up, the tested form may be a part): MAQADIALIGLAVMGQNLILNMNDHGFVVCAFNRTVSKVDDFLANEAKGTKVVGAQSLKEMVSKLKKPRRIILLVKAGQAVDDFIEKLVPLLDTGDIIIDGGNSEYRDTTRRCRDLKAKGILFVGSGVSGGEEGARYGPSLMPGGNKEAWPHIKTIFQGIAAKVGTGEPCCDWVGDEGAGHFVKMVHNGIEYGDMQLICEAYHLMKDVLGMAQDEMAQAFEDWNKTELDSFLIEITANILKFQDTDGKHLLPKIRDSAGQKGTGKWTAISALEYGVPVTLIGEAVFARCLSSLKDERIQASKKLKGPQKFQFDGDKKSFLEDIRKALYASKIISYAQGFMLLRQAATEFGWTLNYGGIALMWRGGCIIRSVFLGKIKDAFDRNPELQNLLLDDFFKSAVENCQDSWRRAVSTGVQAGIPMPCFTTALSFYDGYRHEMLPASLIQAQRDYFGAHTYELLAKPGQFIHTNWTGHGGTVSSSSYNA

[2] = biological target: Mitogen-activated protein kinase 7 (Homo sapiens) (UniProt Q13164); assay: ERK5 transactivation activators in reporter cells, primary screen, cell-based, HTS (AID 1508626); conditions: HeLa Gal4-ERK5 transactivation, 18 h, at 5 µM, active compounds read high;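 note: luciferase driven by Gal4-ERK5 fusion binding five Gal4 sites before minimal TATA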
Sequence of Mitogen-activated protein kinase 7 (Homo sapiens) (Q13164 whole entry, looked up, the tested form may be a part): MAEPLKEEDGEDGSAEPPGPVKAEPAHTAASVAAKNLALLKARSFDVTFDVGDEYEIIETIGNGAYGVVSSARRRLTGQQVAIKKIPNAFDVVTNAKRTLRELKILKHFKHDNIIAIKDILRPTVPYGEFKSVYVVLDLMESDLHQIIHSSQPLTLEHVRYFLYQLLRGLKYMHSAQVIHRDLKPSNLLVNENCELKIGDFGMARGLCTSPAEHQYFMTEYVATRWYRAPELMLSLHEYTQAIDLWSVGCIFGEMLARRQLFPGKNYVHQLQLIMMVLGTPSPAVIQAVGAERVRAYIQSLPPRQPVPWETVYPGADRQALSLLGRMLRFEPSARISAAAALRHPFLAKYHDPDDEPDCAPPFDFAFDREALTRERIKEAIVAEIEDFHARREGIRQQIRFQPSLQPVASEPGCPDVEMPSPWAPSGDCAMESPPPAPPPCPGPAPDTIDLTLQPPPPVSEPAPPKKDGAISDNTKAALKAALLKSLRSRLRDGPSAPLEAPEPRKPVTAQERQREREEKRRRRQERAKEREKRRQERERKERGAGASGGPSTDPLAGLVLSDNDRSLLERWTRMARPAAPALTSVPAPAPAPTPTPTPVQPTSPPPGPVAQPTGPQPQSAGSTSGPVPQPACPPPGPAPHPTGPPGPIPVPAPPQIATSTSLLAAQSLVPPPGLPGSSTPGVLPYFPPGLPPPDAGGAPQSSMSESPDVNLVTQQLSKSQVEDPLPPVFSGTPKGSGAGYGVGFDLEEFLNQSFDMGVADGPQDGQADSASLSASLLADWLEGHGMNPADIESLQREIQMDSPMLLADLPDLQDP

Row | Compound | inhibition [1] [%] | luciferase signal [2]
1 | CC1(C)C(=O)C=C[C@@]2(C)C1C=C[C@]1(C)C2CC[C@@]2(C)[C@H](c3ccoc3)OC(=O)C3OC321 (stereo partly specified) | -14.8 | 40 AU
2 | COS(C)(=O)=O | 6.76 | 124 AU
3 | CC(=O)OC1C[C@@]2(C)[C@H](c3ccoc3)OC(=O)[C@H]3O[C@]32[C@@]2(C)C1[C@]1(C)C(C[C@H]2OC(C)=O)C(C)(C)[C@H](OC(C)=O)C[C@@H]1OC(C)=O (stereo partly specified) | -3.59 | 24 AU
4 | CC(=O)OCC1(O)CC23CCC4c5ccoc5CCC4(C)C2CCC1C3 (stereo unspecified) | 4.27 | 24 AU
5 | C[C@H]1C(=O)CC[C@@H]2[C@]1(C)CC[C@H]1[C@@]2(C)CC[C@@]2(C)[C@@H]3CC(C)(C)CC[C@]3(C)CC[C@]12C | 7.58 | 88 AU
6 | COC(=O)CC[C@@H](C)[C@H]1CC[C@H]2[C@@H]3[C@H](O)C[C@@H]4C[C@H](O)CC[C@]4(C)[C@H]3C[C@H](O)[C@]12C | -4.15 | 252 AU (active)
7 | OC[C@@H](O)[C@@H](O)C(O)[C@H](O)[C@@H](O)CO (stereo partly specified) | -5.44 | 56 AU
8 | CC1(C)C2CC(=O)O[C@@]3(C)C4=CC(=O)O[C@@H](c5ccoc5)[C@]4(C)CCC3[C@@]2(C)C=C[C@H]1O (stereo partly specified) | 9.39 | 20 AU
9 | O=C(O)c1cc(O)c2c(c1)C(=O)c1cc(O)cc(O)c1C2=O | 6.18 | 76 AU
10 | CC(=O)Oc1c(-c2ccccc2)oc2c(CC=C(C)C)c3c(c(OC(C)=O)c2c1=O)C=CC(C)(C)O3 | 7.48 | 40 AU
11 | O=C(NCO)c1cccnc1 | -8.21 | 68 AU
12 | CC(=O)O[C@]1(C)CC[C@@]23C[C@@H]1C(C)(C)[C@@H]2CC[C@H]3C | 13.3 | 56 AU
13 | COC(=O)C[C@H]1C(C)(C)[C@@H](O)[C@@H]2CC3=C4C=C(OC)O[C@@H](c5ccoc5)[C@]4(C)CCC3[C@@]1(C)C2=O (stereo partly specified) | 1.56 | 28 AU
14 | CC(C)c1c(O)ccc2c1CCC1[C@@](C)(C=O)CCC[C@]21C (stereo partly specified) | -10.2 | 16 AU
15 | CCC(C)C(=O)OC1[C@@H]2CC3=C4CC(=O)O[C@@H](c5ccoc5)[C@]4(C)CCC3[C@@](C)(C2=O)[C@@H](CC(=O)OC)C1(C)C (stereo partly specified) | 6.33 | 116 AU
16 | CC1/C(=N/O)C[C@@H]2C[C@H]1C2(C)C (stereo partly specified) | -7.59 | 52 AU
17 | CC(C)CCC[C@@H](C)[C@H]1CC[C@H]2C3=CC[C@H]4C[C@@H](O)CC[C@]4(C)[C@H]3CC[C@]12C | 4.86 | 56 AU
18 | O=C1C=C(O)c2ccccc2C1=O | 5.16 | 44 AU
19 | COC(=O)CC1C(C)(C)C(OC(C)=O)[C@@H]2[C@@H](OC(C)=O)[C@]34O[C@@]2(O)[C@]1(C)C3CC[C@]1(C)C4=CC(=O)O[C@H]1c1ccoc1 (stereo partly specified) | -1.28 | 12 AU
20 | CC(=O)O[C@H]1CC[C@@]2(C)C(=CC=C3[C@@H]4CC[C@H]([C@H](C)/C=C/[C@H](C)C(C)C)[C@@]4(C)CC[C@@H]32)C1 | 14.6 | 72 AU
21 | CCC(=O)O[C@H]1CC[C@H]2[C@@H]3CCc4cc(O)ccc4[C@H]3CC[C@]12C | -10.1 | 24 AU
22 | C[C@@H]([C@H]1OC(C)(C)[C@@H](O)[C@H]1O)[C@@H]1CC[C@]2(C)C3=CC[C@H]4C(C)(C)C(=O)CC[C@]4(C)[C@H]3CC[C@@]12C | 4.2 | 44 AU
23 | O=c1cc(-c2ccc(O)cc2)oc2cc(O[C@@H]3O[C@H](CO)[C@@H](O)[C@H](O)[C@H]3O)cc(O)c12 | -5.65 | 120 AU
24 | CC(=O)OC[C@H]1O[C@@H](Oc2cc(OC(C)=O)c3c(=O)cc(-c4ccc(OC(C)=O)cc4)oc3c2)[C@H](OC(C)=O)[C@@H](OC(C)=O)[C@@H]1OC(C)=O | 6.51 | 80 AU
25 | Cc1cc(=O)c2c(O)cc(O)c(C)c2o1 | 9.08 | 132 AU

Row | Compound | inhibition [1] [%] | luciferase signal [2]
26 | COC(=O)C[C@H]1C(C)(C)[C@@H](OC(C)=O)[C@@H]2CC3C4CC(=O)O[C@@H](c5ccoc5)[C@]4(C)CCC3[C@@]1(C)C2=O (stereo partly specified) | 7.27 | 28 AU
27 | CC(C)=CCC/C(C)=C\CO | 6.7 | 60 AU
28 | CC1(C)[C@@H](O)CC[C@]2(C)[C@H]3C(=O)C=C4[C@H]5C[C@@](C)(C(=O)O)CC[C@]5(C)CC[C@@]4(C)[C@]3(C)CC[C@@H]12 | -38.1 | 24 AU
29 | COC(=O)C[C@H]1C(C)(C)[C@H](OC(C)=O)[C@@H]2CC3=C4CC(=O)O[C@@H](c5ccoc5)[C@]4(C)CC[C@@H]3C1(C)C2=O | 7.02 | 24 AU
30 | COc1ccc(-c2oc3cc(O[C@@H]4O[C@H](CO)[C@@H](O)[C@H](O)[C@H]4O)c(OC)c(O)c3c(=O)c2OC)cc1O | -33.5 | 172 AU
31 | C[C@@H]1O[C@@H](O[C@H]2[C@H](O[C@H]3CC[C@@]4(C)[C@@H](CC[C@]5(C)[C@@H]4CC=C4[C@@H]6CC(C)(C)CC[C@]6(C(=O)O)CC[C@]45C)[C@]3(C)CO)OC[C@H](O)[C@@H]2O)[C@H](O)[C@H](O)[C@H]1O | 10.9 | 40 AU
32 | O=C(Cc1ccccc1)NO | -18.4 | 68 AU
33 | COc1ccc(-c2coc3cc(OC)cc(OC)c3c2=O)cc1 | 4.5 | 60 AU
34 | O=C(Cc1cccs1)N[C@@H]1C(=O)N2C(C(=O)[O-])=C(C[n+]3ccccc3)CS[C@H]12 | 0.514 | 112 AU
35 | COC(=O)C1=CO[C@@H](O[C@@H]2O[C@H](CO)[C@@H](O)[C@H](O)[C@H]2O)[C@@H]2[C@@H](C)[C@@H](O)C[C@H]12 | 6.61 | 20 AU
36 | COc1ccc(-c2cc(=O)c3cc(OC)ccc3o2)cc1 | -2.36 | 40 AU
37 | CC(=O)O[C@@H]1C[C@H]2C(C)(C)[C@@H](O)CC[C@]2(C)[C@H]2CC[C@@]3(C)[C@H](c4ccoc4)OC(=O)[C@H]4O[C@]43[C@@]21C | -6.19 | 108 AU
38 | O=C1CC[C@]23/C=C\C(=O)NCCCCNCCCNC(=O)/C=C\c4ccc(c2c4)O[C@@H]3C1 | -0.518 | 36 AU
39 | OC[C@H]1O[C@@](CO)(O[C@H]2O[C@H](CO)[C@@H](O)[C@H](O)[C@H]2O)[C@@H](O[C@H]2O[C@H](CO)[C@@H](O)[C@H](O)[C@H]2O)[C@@H]1O | 15.1 | 60 AU
40 | O=C(O)/C=C(/CC(=O)O)C(=O)O | 8.82 | 60 AU
41 | COc1cc(O)c2c(=O)c(O)c(-c3ccc(O)c(O)c3)oc2c1 | 4.95 | 144 AU
42 | CCCCCC/C=C\CCCCCCCc1cccc(O)c1C(=O)O | 0.888 | 76 AU
43 | C=C1C2CCC3(C)C(c4ccoc4)OC(=O)CC13OC1CC(OC(C)=O)C(C)(C)C(CC(=O)OC)C12C (stereo unspecified) | 5.49 | 56 AU
44 | COc1ccc2c(c1)OC/C(=C/c1ccc(OC)c(OC)c1)C2=O | -0.769 | 36 AU
45 | CC(C)=CCc1c(O)cc2occ(-c3ccc4c(c3)OCO4)c(=O)c2c1O | -0.247 | 104 AU
46 | C[C@@H]1O[C@@H](Oc2c(-c3ccc(O)c(O)c3)oc3cc(O)cc(O)c3c2=O)[C@H](O)[C@H](O)[C@H]1O | -14.2 | 52 AU
47 | C[N+]1(C)C[C@H](O)C[C@H]1C(=O)[O-] | 0.213 | 60 AU
48 | CC1=C[C@@H]2[C@@H](CC1)[C@](C)(O)CC[C@H]2C(C)C | 9.65 | 48 AU
49 | COc1cc(OC)c2c(c1Cl)O[C@@]1(C(=O)CC(=O)C[C@H]1C)C2=O | 4.62 | 48 AU
50 | O=C(/C=C(\O)c1ccccc1)c1ccccc1O | -0.592 | 16 AU

Row | Compound | inhibition [1] [%] | luciferase signal [2]
51 | COc1ccc(CC(=O)c2ccc(O)cc2O)cc1 | 17.5 | 76 AU
52 | O=C(O)C1CC([C@@H]2CCCCN2)CN2CCCCC12 (stereo partly specified) | 18.1 | 220 AU (active)
53 | CC(C)C1=CC2=CC[C@@H]3[C@](C)(CCC[C@@]3(C)C(=O)O)[C@H]2CC1 | -6.38 | 44 AU
54 | CO[C@H]1C=C[C@@]23c4cc5c(cc4CN(C[C@@H]2O)[C@H]3C1)OCO5 | 13.8 | 44 AU
55 | C[C@@H]1CC[C@H]2C(C)(C)[C@H]3C[C@@]12CC[C@@]3(C)O | 1.71 | 28 AU
56 | C/C(=C\CO)CCC[C@H](C)CCC[C@H](C)CCCC(C)C | 5.74 | 72 AU
57 | CC(=O)/C=C\[C@@H]1[C@@]2(C)CCCC(C)(C)C2CC[C@@]1(C)O (stereo partly specified) | 14.1 | 348 AU (active)
58 | C[C@@H]1CC[C@@]2(OC1)O[C@H]1C[C@H]3[C@@H]4CC[C@H]5C[C@@H](O)CC[C@]5(C)[C@H]4CC[C@]3(C)[C@H]1[C@@H]2C | -2.45 | 36 AU
59 | CC1=C(/C=C/C(C)=C/C=C/C(C)=C/C=C/C=C(C)/C=C/C=C(C)/C=C/C2=C(C)C(=O)[C@@H](O)CC2(C)C)C(C)(C)C[C@H](O)C1=O | -11.7 | 48 AU
60 | COC(=O)C(O)c1ccccc1 (stereo unspecified) | 1.31 | 28 AU
61 | CC1C2[C@]3(CC[C@H]1C)CCC1(C)[C@@]2(C=CC2[C@@]4(C)CC[C@H](O)C(C)(C)C4CC[C@]21C)OC3=O (stereo partly specified) | 5.53 | 56 AU
62 | COC(=O)CCCOc1ccc(Cl)cc1Cl | -8.02 | 60 AU
63 | CC1CCC(C(C)C)C(OC(=O)c2ccccc2)C1 (stereo unspecified) | 3.54 | 48 AU
64 | COc1cc(/C=C/CO)ccc1O | 17.3 | 96 AU
65 | COc1c(O)cc2c(-c3ccccc3)cc(=O)oc2c1OC | -3.61 | 48 AU
66 | CC(=O)OC1CCC2(O)CC1(C)CCC1C2CC1(C)C (stereo unspecified) | 15.6 | 36 AU
67 | COc1cc(OC)c2c(=O)c(OC)c(-c3ccc(OC)c(OC)c3)oc2c1 | 1.73 | 68 AU
68 | CC1(C)CC[C@]2(C)CC[C@]3(C)C(=CC[C@@H]4[C@@]5(C)CC[C@H](O)C(C)(C)[C@@H]5CC[C@]43C)[C@@H]2C1 | 10.2 | 20 AU
69 | CC(C)[C@@H](C)/C=C/[C@@H](C)[C@H]1CC[C@H]2C3=CC=C4C[C@@H](O)CC[C@]4(C)[C@H]3CC[C@]12C | -7.51 | 96 AU
70 | COC1=C(O)c2cc3oc(C(C)=O)c(O)c3c(O)c2C(=O)C1=O | 1.87 | 52 AU
71 | CC1(C)CC[C@]2(C(=O)O)CC[C@]3(C)C(=CC[C@@H]4[C@@]5(C)CC[C@H](O)[C@@](C)(CO)[C@@H]5CC[C@]43C)[C@@H]2C1 | -1.09 | 76 AU
72 | C[C@@H]1CC[C@H]2[C@](C)(CO)[C@@H](O)CC[C@]2(C)[C@@]12CC[C@@](CO)(CCO)O2 | -5.82 | 48 AU
73 | C=C1C(=O)OC2CC1C(OC(C)=O)C/C(C)=C/CC/C(C)=C\CCC2(C)O (stereo unspecified) | 10.9 | 16 AU
